# Data reported in PubChem BioAssay AID1851 (National Center for Advancing Translational Sciences (NCATS), 2009).
# Among all 16,000 compounds or so, about 5,100 (32%) were called active. About 25% were inconclusive and are not listed. The call rests on the fitted dose curve; in most records, active means well fitted curve in the direction sought with a large enough effect; inconclusive means small, poorly fitted or top-dose-only effect, or effect the other way; inactive means no such curve, though single readings can be large or run the other way. The list shows a part of the results.
# Target: Cytochrome P450 3A4 (Homo sapiens) (UniProt P08684)
# Sequence (P08684 whole entry, looked up): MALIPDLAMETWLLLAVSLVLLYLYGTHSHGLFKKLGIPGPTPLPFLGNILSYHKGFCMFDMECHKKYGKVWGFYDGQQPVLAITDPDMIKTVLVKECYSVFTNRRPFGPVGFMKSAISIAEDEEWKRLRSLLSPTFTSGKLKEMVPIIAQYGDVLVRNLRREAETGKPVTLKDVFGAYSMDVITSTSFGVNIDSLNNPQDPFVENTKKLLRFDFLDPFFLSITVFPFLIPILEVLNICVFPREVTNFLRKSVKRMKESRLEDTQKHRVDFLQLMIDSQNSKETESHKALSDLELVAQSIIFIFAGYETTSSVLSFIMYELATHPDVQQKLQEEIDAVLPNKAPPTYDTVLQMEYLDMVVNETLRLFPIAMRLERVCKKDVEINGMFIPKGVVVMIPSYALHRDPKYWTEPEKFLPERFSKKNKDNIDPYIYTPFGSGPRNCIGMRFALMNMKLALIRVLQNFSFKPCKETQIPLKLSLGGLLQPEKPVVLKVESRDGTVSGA
# Test: Cytochrome panel assay with activity outcomes
# Settings: recombinant CYP, pro-luciferin dealkylation, luminescence, p450-cyp3a4; series mostly up to 57.1 µM; activity, negative = inhibition: at the top concentration
# On the % scale 0 is the no-effect control and ±100 the full control effect.
SMILES,"activity, negative = inhibition",AC50
C/C(CCC(=O)OC[C@@H]1O[C@H](C#Cc2ccccc2)C=C[C@@H]1Oc1ccc(C)cc1)=N/O[C@@H](C)CN1CCCCc2nc(C)c(C)cc21,,3.16 µM (active)
COc1cccc(Cn2c(=O)cnc3cnc(Oc4cccc(Cl)c4)nc32)c1,,5.01 µM (active)
CCOc1ccc(N2C(=O)c3cccnc3C2=O)cc1,-13.3% (inactive),
CCCC/C=C/C(NC(=O)c1cccs1)c1ccccc1 (stereo not drawn),,12.6 µM (active)
NC(N)=NC(N)=Nc1ccccc1,-12.3% (inactive),
CCNC(=S)NNC(=O)c1cccc(Br)c1,-9.08% (inactive),
O=C(O)c1ccccc1C(=O)NNc1ccc(F)cc1,,11.2 µM (active)
CC1(C)Cc2c(sc3nc(-c4ccccc4)n(N)c(=O)c23)CO1,-13.6% (inactive),
c1ccc(CNc2ccnc(-c3ccc4c(c3)OCO4)n2)cc1,,0.794 µM (active)
CCSc1nnc(-c2ccccc2NC(C)=O)c(=O)[nH]1,13.7% (inactive),
Cn1c(=O)oc2cc(S(=O)(=O)NCCC(=O)N3CC=C(c4ccccc4)CC3)ccc21,,12.6 µM (active)
CCN(CC)c1nc2ccccc2[nH]1,-13.8% (inactive),
COc1ccc(CNc2ncncc2-c2c(C)noc2C)c(OC)c1,,1.26 µM (active)
COc1ccc(C(C(=O)NC2CCCCC2)N2CCC3(CC2)OCCO3)cc1 (stereo not drawn),,4.47 µM (active)
Cc1cccc([C@@H]2CN(C)CCc3c2cc(O)c(O)c3Cl)c1,7.75% (inactive),
O=C(NCC1CCCO1)C(c1cccnc1)N(C(=O)Cc1cccs1)c1cccnc1 (stereo not drawn),-17.2% [at 2.29 µM] (inactive),
COc1ccc2c3c([nH]c2c1)[C@H]1C[C@@H]2[C@@H](C[C@@H](O)[C@H](OC)[C@H]2C(=O)O)CN1CC3,-4.43% [at 11.4 µM] (inactive),
CCCNc1nc(NCC)nc(OC)n1,5.69% (inactive),
O=S(=O)(NCc1cc(-c2ccccc2Cl)no1)c1ccccc1,-24.6% (inactive),
O=C(NCc1ccco1)C(c1ccccc1)N(C(=O)Cc1cccs1)c1ccccc1F (stereo not drawn),,0.794 µM (active)
CCOC(=O)[C@H](N)/C=C(\C)CP(=O)(O)O,-11.1% (inactive),
CCOC(=O)c1cc(NC(=O)c2ccc(OC)cc2)c(=O)oc1-c1ccccc1,-32.3% (inactive),
CCN(C(=O)c1cnc(N2CCN(c3ncccn3)CC2)c2ccccc12)c1cccc(Cl)c1,,6.31 µM (active)
CCc1c(O)nc(SCC(=O)NC(C)(C)C)n(-c2ccccc2)c1=O,-1.41% [at 2.29 µM] (inactive),
COCCn1c(=O)c(-c2cc(F)cc(F)c2)nc2cnc(Oc3cccc(Cl)c3)nc21,,10 µM (active)
N#CCCn1c(=O)cnc2cnc(N3CCOCC3)nc21,-3.94% (inactive),

SMILES,"activity, negative = inhibition",AC50
Fc1ccc(SCCc2ccncc2)cc1,,3.55 µM (active)
O=C(NCCCc1ccccc1)c1cccs1,-26.4% (inactive),
Cc1cc(N)ccc1NC(=O)c1ccccc1,-26.1% (inactive),
CCNc1ncc2nc(C)c(=O)n(Cc3cccc(OC)c3)c2n1,,7.94 µM (active)
Cc1ccccc1/C=N\NC(=O)c1csnn1,-24.9% (inactive),
COc1ccccc1NC(=O)c1nc[nH]c1C(=O)Nc1ccccc1OC,16.7% (inactive),
Cc1noc(C)c1-c1nc(Nc2ccccc2)c2ccccc2n1,,6.31 µM (active)
CCOC(=O)CCCNC(=O)c1cncc(Br)c1,,14.1 µM (active)
COc1cc([C@@H](O)CO)ccc1OS(=O)(=O)O,2.06% (inactive),
Cn1c(CN2CCCC2)nc2cc(NC(=O)C3CCCCC3)ccc21,-14.1% (inactive),
CCN1C(=O)[C@H]2[C@H]3[C@H](O)[C@H](O)C/C(=N/O[C@@H](C)c4cc(-c5c(C)cc(C)cc5C)no4)[C@@H]3CC[C@@H]2C1=O,,3.98 µM (active)
NCc1ccccc1CC(=O)N[C@@H]1C(=O)N2C(C(=O)O)=C(CSc3nnnn3CC(=O)O)CS[C@@H]12,-2.75% [at 25.6 µM] (inactive),
CC(C)Cn1c(-c2ccc(Cl)cc2)cnc1SCC(=O)N1CCOCC1,-5.92% [at 2.29 µM] (inactive),
Clc1ccc(-c2noc(CN3CCCCC3)n2)cc1,-11.9% [at 11.4 µM] (inactive),
Nc1nc(-c2cccnc2)cc(-c2cc(-c3cccnc3)nc(N)n2)n1,-3.62% [at 11.4 µM] (inactive),
CC(C)CN1CCCC2(CCN(C(=O)c3cnccn3)CC2)C1,,25.1 µM (active)
COc1cc(-c2nnc(SCC3(c4ccccc4)OCCO3)o2)cc(OC)c1OC,,4.47 µM (active)
O=C(N/C(=C\c1cccs1)C(=O)N1CCCCCC1)c1ccccc1,,7.94 µM (active)
CCn1ncc(/C=C/C(=O)NCc2cn(C)nc2C)c1C,-2.52% (inactive),
CNC(=O)c1sc(SC)cc1-c1ccc(Cl)cc1,-8.38% (inactive),
CO[C@H]1COC(=O)[C@H](C)NC(=O)C/C=C\[C@@H](C)[C@@H](NS(=O)(=O)c2ccc(C)cc2)COC(=O)C/C=C\[C@@H]1C,,3.98 µM (active)
C/C(=N/NC(=O)c1ccc(NC(=O)c2ccc(F)cc2)cc1)c1ccccc1,15.1% [at 0.457 µM] (inactive),
CC(C)[C@H](N)c1nnc(SCc2ccc(Cl)cc2)o1,,1.58 µM (active)
Cc1cc(C)nc(NC(=O)CCCC(=O)O)c1,1.45% (inactive),
CN=c1nc(-c2ccccc2)n(-c2ccccc2)s1,,31.6 µM (active)
CCC(=O)c1ccc(OCC(O)CN2CCCCC2)cc1 (stereo not drawn),13.7% (inactive),

SMILES,"activity, negative = inhibition",AC50
CCOc1cc(/C=C2\N=C(C)OC2=O)cc(Br)c1OCC(=O)OC,,10 µM (active)
Fc1ccc(Nc2ncncc2-c2ccccc2C(F)(F)F)cc1,,0.398 µM (active)
Cc1c(-n2cc(C(=O)c3cc(Cl)ccc3O)cc(C#N)c2=O)c(=O)n(-c2ccccc2)n1C,-17.2% (inactive),
Clc1cccc(Cl)c1CSc1nnc(/C=C/c2ccccc2)o1,-16.1% [at 11.4 µM] (inactive),
CS(=O)(=O)N1CCC[C@@]2(CCN(C(=O)Nc3ccccc3)C2)C1,-21.2% (inactive),
Cc1ccc(NC(=O)C(=O)NCc2ccc(/C=C(/C#N)C(=O)NCc3cccnc3)o2)cc1,,1.41 µM (active)
O=C(Nc1ccc(Cl)cc1)OCc1cc(-c2ccccc2)on1,-7.05% (inactive),
CC(C)(C)c1[nH]nc2c1C(c1ccc(OC(=O)c3ccco3)cc1)C(C#N)=C(N)O2 (stereo not drawn),,2.24 µM (active)
CSc1cccc(NC(=O)c2ccc(Cl)nc2)c1,-25.5% (inactive),
COC(=O)[C@@H]1CC[C@H](C)[C@@H](c2ccc(C)cc2)N1C(=O)c1ccc(/C=N\O[C@@H]2O[C@H](COC(C)=O)[C@H](OC(C)=O)[C@H](OC(C)=O)[C@H]2OC(C)=O)cc1,-14.4% [at 11.4 µM] (inactive),
Cc1ccc(C(=O)N/N=C\c2ccc[nH]2)cc1[N+](=O)[O-],16.8% [at 2.29 µM] (inactive),
c1ccc2nc(-c3ccncc3)ccc2c1,,2.82 µM (active)
CCCNC(=O)Nc1ccc2c(c1)nc(C)n2C,16.3% (inactive),
CCn1c(CCNC(=O)c2ccc(Cl)cc2Cl)n[nH]c1=S,,14.1 µM (active)
Cc1cc(Cc2c(C)c(C)c(Cc3cc(C)cc(C(C)(C)C)c3O)c(C)c2C)c(O)c(C(C)(C)C)c1,0.196% [at 11.4 µM] (inactive),
O=C1[C@H]2[C@H]3[C@H](O)[C@H](O)C/C(=N/OC[C@@H](O)COCc4ccco4)[C@@H]3CC[C@@H]2C(=O)N1C[C@@H]1CCCO1,-23.9% [at 11.4 µM] (inactive),
O=S(=O)(Nc1ccc(Cc2ccncc2)cc1)c1ccc(Cl)c(Cl)c1,,0.398 µM (active)
CCCCNC(=O)CN1C(=O)NC2(CCCc3ccccc32)C1=O (stereo not drawn),-10.6% (inactive),
COc1ccc(C(=O)NC2(C(F)(F)F)C(=O)Nc3c2c(=O)[nH]c(=O)n3CCc2ccc(OC)c(OC)c2)cc1 (stereo not drawn),-10.4% (inactive),
Cc1ccc(-n2c(C)nnc2SCC(=O)N2CCc3ccccc3C2)cc1C,,8.91 µM (active)
COc1ccc2c(Cc3c4ccccc4cc4ccccc34)cncc2c1O,,1 µM (active)
CC1CC(=O)c2cnc(N)nc2C1 (stereo not drawn),6.35% (inactive),
Cc1nn(C)c(C(=O)NNC(=S)Nc2ccc(Cl)cc2)c1[N+](=O)[O-],-8.67% [at 2.29 µM] (inactive),
CN(N=O)C(=O)N[C@H]1C(O)OC(CO)[C@@H](O)[C@H]1O (stereo partly drawn),-11.7% (inactive),
CNC(=O)COC(=O)c1cc2c(C)nn(-c3ccc(F)cc3)c2s1,-30% (inactive),
COc1c(Cl)cc(Cl)cc1CNCCNCCO,-7.63% (inactive),

SMILES,"activity, negative = inhibition",AC50
Cc1ccc(S(=O)(=O)Nc2nc(C)c(NC(=O)Nc3ccc(Cl)cc3Cl)s2)cc1,,15.8 µM (active)
CN(C)c1ccc(-c2nc(NCc3cccnc3)c3ccccc3n2)cc1,,2 µM (active)
Cc1nc(C(=O)Nc2ccc(Cl)cc2Cl)nn1-c1cc(OC(C)C)c(Cl)cc1Cl,-10.6% (inactive),
CC(C)C(=O)C(C)(C)CCc1ccccn1,-11% [at 11.4 µM] (inactive),
Oc1ccccc1-c1nnc(-c2ccc(C(F)(F)F)cc2)o1,6.83% (inactive),
CC(C)c1ccc(CNc2cc(N3CCCC3)ccc2[N+](=O)[O-])cc1,-8.24% [at 2.29 µM] (inactive),
CN(C)C(=O)c1ccc(-c2nc(NCc3ccccc3)c3ccccc3n2)cc1,,15.8 µM (active)
COc1cc2c(cc1NC(=O)c1cc(-c3cccnc3)nc3ccc(C)cc13)oc1ccccc12,,3.98 µM (active)
O=C(N/N=C/c1cc([N+](=O)[O-])ccc1N1CCNCC1)c1ccc([N+](=O)[O-])cc1,5.34% (inactive),
C/C(=C\c1ccc(Cl)cc1)C(C)(C)C(=O)O,-11.2% [at 11.4 µM] (inactive),
COc1ccccc1CCn1c(=O)c(-c2ccc(F)cc2)nc2cncnc21,,3.98 µM (active)
Cc1nc2cnc(Oc3ccccc3)nc2n(C)c1=O,-6.94% (inactive),
CC(C)CN1CC[C@@]2(CCCN(C(=O)c3cc(C(F)(F)F)cc(C(F)(F)F)c3)C2)C1,,12.6 µM (active)
Cc1noc(C)c1C(=O)N1CCC2(CC1)CN(c1ncccn1)C2,-3.04% (inactive),
Cc1noc(C)c1-c1nc(N2CCOCC2)c2ccccc2n1,,6.31 µM (active)
CCOc1ccc(C2=[N+]([O-])C(C)(C)N(O)C2(C)C)cc1,-12.4% (inactive),
COC(=O)N1CCC2(CCN(Cc3ccccc3OC)CC2)CC1,-11.5% (inactive),
CC(=O)N[C@@H](CC(=O)O)C(=O)O,-13.1% [at 25.6 µM] (inactive),
NC(=O)C1(NC(=O)[C@@H]2CC3(CC(c4cccc(NC(=O)c5cc([N+](=O)[O-])cc([N+](=O)[O-])c5)c4)=NO3)CN2C(=O)c2ccccc2)CC1 (stereo partly drawn),,3.16 µM (active)
COc1cccc(-c2csc(N3CCN(C(=S)Nc4ccccc4)CC3)n2)c1,,8.91 µM (active)
Cc1ccc(CNC(=O)Cc2csc(Nc3nc(=S)[nH]c4ccccc34)n2)cc1,,1 µM (active)
COc1cccc(Nc2ncc3nc(C)c(=O)n(C4CC4)c3n2)c1,,6.31 µM (active)
COc1ccccc1CNc1cc(-c2cccc(NS(C)(=O)=O)c2)ncn1,,5.01 µM (active)
CCOc1ccc(/C(O)=C2/C(=O)C(=O)N(CCCn3ccnc3)C2c2cccs2)cc1Cl (stereo not drawn),,0.282 µM (active)
COc1nc(OCCNC(C)=O)nc(N(C)C)n1,4.84% [at 2.29 µM] (inactive),
